DAX1 inh-1 = DAX1 (NR0B1) inhibition, primary screen; HEK293T StAR-luciferase reporter, SF-1/DAX-1 repression relief; inhibition, % at 6.8 µM; 370,000 tested, 1.1% active; AID 652010;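 active means inhibition above the mean over all tested compounds plus 3 SD, cut at about 3.6% in these data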;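 further: higher inhibition means more luminescence from relief of DAX-1 repression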
hcDAF12 agonist = activates DAF-12 receptor from parasite H. contortus; HEK293 hcDAF-12 lit1-tk-luc reporter, luminescence; 0% DMSO, 100% Δ7-dafachronic acid; activation, % at 6.8 µM; 370,000 tested, 1.4% active; AID 652067;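 active means activation above the mean of all tested compounds plus 3 SD, cut at about 5.5% in these data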
DAX1 inh-2 = inhibitors of human orphan nuclear receptor DAX1 (NR0B1) | AID 504766 | 340,000 tested, 0.99% active | HEK293 Gal4-DAX1 luciferase reporter, luminescence | inhibition, % at 6.75 µM | P51843;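 active means inhibition above the mean over all tested compounds plus 3 SD, cut at about 4.2% in these data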;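 further: inhibition shows as a rise in luminescence from relieved DAX1 repression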
hgDAF12 agonist = activates the H. glycines DAF-12 receptor ligand-binding domain | HEK293 GAL4-hgDAF12 UAS-luciferase reporter, agonist luminescence; normalized to butyrate control | activation, % at 6.8 µM | AID 687014 | 370,000 tested, 1.8% active;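 active means activation above a cutoff set at the mean of all screened compounds plus 3 SD, cut at about 10% in these data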
NR1D1 modulator = modulators of human Rev-erb alpha DNA binding | AID 1259318 | 370,000 tested, 0.79% active | Rev-erbα–FITC-DNA binding, fluorescence polarization, 90 min | activity, % at 10 µM | P20393;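 active means activity above about 14%, limit read from the data; passing the limit was not always enough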
ssDAF-12 act = S. stercoralis DAF-12 activation, primary screen; HEK293 ssDAF-12/GRIP1 lit1-tk-luc reporter, luminescence; % of 3 µM dafachronic acid response; activation, % at 6.8 µM; 370,000 tested, 1% active;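 active means activation above the mean over all tested compounds plus 3 SD, cut at about 0.9% in these data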
Rev-erbA confirm = confirmation of modulators of human Rev-erb alpha DNA binding; shares compounds with NR1D1 modulator; Rev-erb alpha FITC-DNA binding, fluorescence polarization, 90 min; 3,000 tested, 61% active; activation, % at 25 µM; AID 1259319;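 active means activation at or above a set limit, or at least 3 SD above the negative control mean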
RORg counter = RORgamma DNA-binding activity, dose-response counter-screen; shares compounds with NR1D1 modulator; purified RORgamma protein-FITC-DNA binding, fluorescence polarization; IC50, µM; 910 tested, 8% active; AID 1259320;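 active means Compounds whose fitted half-maximal concentration for disrupting protein-DNA binding is below 10 micromolar; the record names Rev-erb in its text, so the target is in doubt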
Numbers stand for hits; – = inactive; · = not tested or not shown; + = active, no number. Hits are enriched below; roughly 4.8% of the tested compounds scored in any of these assays.

SMILES | DAX1 inh-1 | hcDAF12 agonist | DAX1 inh-2 | hgDAF12 agonist | NR1D1 modulator | ssDAF-12 act | Rev-erbA confirm | others
COC(=O)c1cccc(CC2(C)C(=O)Nc3ccc(OC(F)(F)F)cc32)c1 (stereo not drawn) | – | – | · | – | 18 | – | 15
Cc1sc2nc(SCC(=O)NCc3ccco3)n(CCc3ccccc3)c(=O)c2c1C | – | – | – | – | 61 | – | 62 | RORg counter=–
COc1ccc(OCc2cc(C(=O)NC(C)Cc3ccccn3)no2)c(Cl)c1 (stereo not drawn) | – | – | – | – | – | – | ·
Cc1c(OCC(=O)NCC(O)c2ccccc2)ccc2c3c(c(=O)oc12)CCC3 (stereo not drawn) | – | – | – | – | – | – | ·
COc1cc(/C=C2\S/C(=N/S(=O)(=O)c3ccccc3)NC2=O)c([N+](=O)[O-])cc1OC | – | – | – | – | – | – | ·
COc1ccc(NC(=O)c2cc3nc(-c4ccccc4)cc(-c4ccccc4)n3n2)c(OC)c1 | – | – | – | – | 21 | – | –
COc1ccc(-n2c(SCC(=O)NC3CCCCC3)nc3ccsc3c2=O)cc1 | – | – | – | – | 49 | – | 33 | RORg counter=–
CC(C)C[C@H]1COc2cccc(F)c2S(=O)(=O)N1Cc1cn(Cc2ccc(C(F)(F)F)cc2)nn1 | – | – | · | – | – | – | ·
CCN(CC)S(=O)(=O)c1ccc(F)cc1 | – | – | – | – | 36.6 | – | –
CCN[C@@H]1C[C@H](N)[C@@H](O[C@H]2OC(CN)=CC[C@H]2N)[C@H](O)[C@H]1OC1OC[C@](C)(O)[C@H](NC)[C@H]1O (stereo partly drawn) | · | · | · | · | – | · | ·
c1ccc2c(c1)cnc1ccccc12 | – | – | – | – | – | – | ·
CSc1ccc(/C=C(\C#N)C(=O)Nc2cccc(C)c2)cc1 | – | – | – | – | 22 | – | –
C[C@H](O)[C@@H]1CN2CCc3c([nH]c4cccc(-c5ccccc5)c34)[C@@H]2C[C@@H]1N(C)C(=O)Nc1ccccc1 | – | – | · | – | – | – | ·
CC1(Cc2ccccc2OC(F)(F)F)C(=O)Nc2ccc(-c3ccsc3)cc21 (stereo not drawn) | – | – | · | – | 72 | – | 90 | RORg counter=–
O=c1oc2ccccc2c(NC(c2ccccc2)c2ccccc2)c1[N+](=O)[O-] | – | – | – | – | 39.1 | – | 60.3 | RORg counter=–
COC(=O)[C@]12C[C@H](CC(=O)NCc3ccccc3)C(=O)N(Cc3ccccc3)C1=C[C@H](C1CCCC1)O[C@@H]2C | – | – | · | – | – | – | ·
Cc1cc(C)c2c(=O)[nH]c(SCC(=O)c3ccc(F)c(C)c3)nc2n1 | – | – | – | – | 35 | – | 24
Cc1ccc2nc(SCC(=O)N/N=C/c3ccco3)cc(C)c2c1 | – | – | – | – | – | – | ·
O=S(=O)(Nc1ccc(-c2nc3cccnc3s2)cc1)c1cccs1 | – | – | – | – | – | – | ·
CN(c1ccccc1)S(=O)(=O)c1cccc(C(=O)Nc2ccc3c(c2)CCC3)c1 | – | – | – | – | – | – | ·
CNc1nc(N)c([N+](=O)[O-])c(Nc2cccc(OC)c2)n1 | · | – | · | – | – | – | ·
COc1ccc2cc(C3CC(c4cccs4)=NN3C(C)=O)c(Cl)nc2c1 (stereo not drawn) | – | – | – | – | 40.9 | – | 32.3 | RORg counter=–
c1ccc(-c2c[nH]c3cccc(-c4cc5ccccc5o4)c23)cc1 | – | – | · | – | – | – | ·
O=[N+]([O-])c1ccc(-c2nc(Nc3cccc(O)c3)c3ccccc3n2)cc1 | – | – | – | – | 28 | – | –
COc1ccc(OC)c(Nc2nc(-c3ccccc3O)nc3ccccc23)c1 | – | – | – | – | 327 | – | 224 | RORg counter=–
O=C(CSc1nc2ccccc2[nH]1)N/N=C/c1ccncc1 | – | – | · | – | – | – | ·
Cc1c(C(=O)Nc2ccc(Cl)cc2)c2ccccn2c1C(=O)c1ccccc1 | – | – | – | – | 43 | – | 18

Screening results from PubChem BioAssay.
